Compounds without any hit were thinned out: in the full panel of roughly 83,000, 20% have a hit.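 Single-concentration screen, 48 h exposure, 96-well plates. Endpoint: percent growth. Below 10 = active.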 A number with no mark means an inactive call. Activity calls are given as the source filed them.

What all share (test): NCI-60 one-dose screen, 48 h (100 = growth as untreated, 0 = no growth, -100 = all killed)
One assay concerns HCT-15 colon. The following applies: 10 µM unless noted.
Another assay relates to HT29 colon. The following applies: 10 µM unless noted.
The test system of another assay is SNB-75 CNS. The following applies: 10 µM unless noted.
The test system of another assay is SNB-19 CNS. The following applies: 10 µM unless noted.
In another assay the test system is U251 CNS. The following applies: 10 µM unless noted.
The subject of a further assay is PC-3 prostate. The following applies: 10 µM unless noted.
A further assay has as its system SK-MEL-5 melanoma. The following applies: 10 µM unless noted.
The subject of the next assay is UACC-62 melanoma. The following applies: 10 µM unless noted.
For the next assay, the system named is LOX IMVI melanoma. The following applies: 10 µM unless noted.
The subject of a further assay is SK-MEL-28 melanoma. The following applies: 10 µM unless noted.
In a further assay the test system is EKVX NSCLC. The following applies: 10 µM.
In another assay the test system is SN12C renal. The following applies: 10 µM unless noted.
In another assay the test system is UO-31 renal. The following applies: 10 µM unless noted.
For a further assay, the system named is TK-10 renal. The following applies: 10 µM unless noted.
Another assay has as its system ACHN renal. The following applies: 10 µM unless noted.
A further assay deals with A498 renal. The following applies: 10 µM unless noted.
A further assay deals with CCRF-CEM leukemia. The following applies: 10 µM.
A further assay relates to MOLT-4 leukemia. The following applies: 10 µM unless noted.
The test system of a further assay is CAKI-1 renal. The following applies: 10 µM unless noted.

As to `CC[C@H](Nc1ncnc2nc[nH]c12)c1nc2cccc(NCc3ccc(C(=O)NO)nc3)c2c(=O)n1-c1ccccc1`, the growth was 97.1% in the assay with HCT-15 colon; 66.6% in the assay on HT29 colon; 5.43% (active) in the assay with SNB-75 CNS; 26% with SNB-19 CNS; 23.6% in the assay on U251 CNS; 23% with PC-3 prostate. In addition, the growth was 80.2% in the assay with SK-MEL-5 melanoma; 20.5% with UACC-62 melanoma; 23.1% in the assay with LOX IMVI melanoma; 57.6% with SK-MEL-28 melanoma; 77.1% in the assay with EKVX NSCLC; 38.9% in the assay with SN12C renal. Moreover, the growth was 87.1% in the assay on UO-31 renal; 58.9% with TK-10 renal; 97% with ACHN renal; 54.2% in the assay on A498 renal; 19.6% in the assay with CCRF-CEM leukemia; 15% in the assay with MOLT-4 leukemia.

With `O=C(Nc1ccc(-n2cc(-c3ccncc3)c(-c3ccc(Cl)c(O)c3)n2)cc1)c1cc(C(F)(F)F)cc(C(F)(F)F)c1`, the growth was 27.8% with HCT-15 colon; 11.1% in the assay with HT29 colon; 12.2% in the assay on SNB-75 CNS; 72.5% with SNB-19 CNS; 54.3% in the assay on U251 CNS; 72.1% in the assay with PC-3 prostate. Also, the growth is 55.8% in the assay on SK-MEL-5 melanoma; 68.5% in the assay with UACC-62 melanoma; 53.1% in the assay on LOX IMVI melanoma; 45.9% in the assay with SK-MEL-28 melanoma; 97.4% with EKVX NSCLC; 74.7% in the assay on SN12C renal. For the same molecule, the growth in the assay with UO-31 renal is 67.5%; in the assay with TK-10 renal, 65.4%; in the assay on ACHN renal, 54.3%; in the assay on CAKI-1 renal it was 60.4%; with CCRF-CEM leukemia, 72.9%; with MOLT-4 leukemia, 55.6%.

For `O=Nc1ccc(O)c2ccccc12`, the growth in the assay on HCT-15 colon is 23.6%; in the assay on HT29 colon it was 1.37% (active); in the assay on SNB-75 CNS, -64.5% (active); with SNB-19 CNS, 57.8%; in the assay on U251 CNS it was -14% (active); with PC-3 prostate, -10.5% (active). Also, the growth in the assay on SK-MEL-5 melanoma is -97.4% (active); in the assay with UACC-62 melanoma, 15.8%; in the assay on LOX IMVI melanoma, -1.33% (active); in the assay on SK-MEL-28 melanoma, 13.3%; with EKVX NSCLC it was 32.7%; with SN12C renal, -50.1% (active). The growth in the assay with UO-31 renal is 38%; in the assay with TK-10 renal, 5.45% (active); with ACHN renal, 19.9%; in the assay on CAKI-1 renal, 14.1%; in the assay with A498 renal, 118%; in the assay on CCRF-CEM leukemia, 5.22% (active). Also, in the assay on MOLT-4 leukemia, the growth is 59.3%.

Consider `N#Cc1c2cccnc2c2nnc3cc(Cl)c(Cl)cc3n12`, for which the growth in the assay with HCT-15 colon was 1.83% (active); in the assay with HT29 colon, -50.6% (active); with SNB-75 CNS it was -6.13% (active); in the assay with SNB-19 CNS it was 63.1%; in the assay with U251 CNS, 26.2%; in the assay with PC-3 prostate, 18.4%. Also, the growth in the assay with SK-MEL-5 melanoma is 86.1%; with UACC-62 melanoma it was 52.5%; in the assay on LOX IMVI melanoma, 21.9%; with SK-MEL-28 melanoma, 17.6%; with EKVX NSCLC, 80.8%; in the assay with SN12C renal, 75%. Further, the growth with UO-31 renal is 30.8%; in the assay on TK-10 renal, -31.8% (active); in the assay on ACHN renal, 10.2%; in the assay on CAKI-1 renal it was -3.12% (active); in the assay with A498 renal, 80.9%; in the assay on CCRF-CEM leukemia, 29.1%. Besides, the growth with MOLT-4 leukemia was 7.72% (active).

Turning to `CC(C)(C)c1ccc(OCCOC(=O)CBr)cc1`, the growth in the assay on HCT-15 colon was 97.9%; with HT29 colon, 104%; in the assay on SNB-75 CNS, 84.6%; in the assay on SNB-19 CNS it was 104%; in the assay on U251 CNS, 103%; in the assay on PC-3 prostate, 110%. In addition, the growth is 97% in the assay on SK-MEL-5 melanoma; 93.6% in the assay with UACC-62 melanoma; 97.8% in the assay with LOX IMVI melanoma; 107% with SK-MEL-28 melanoma; 126% with EKVX NSCLC; 116% in the assay on SN12C renal. For the same molecule, the growth is 92.9% with UO-31 renal; 109% in the assay with TK-10 renal; 85.9% in the assay on ACHN renal; 107% in the assay with CAKI-1 renal; 107% in the assay with A498 renal; 56.2% in the assay on CCRF-CEM leukemia. Further, the growth in the assay with MOLT-4 leukemia is 63%.

For the molecule `CN1CCN(Cc2ccc(NC(=O)c3ccc(C#Cc4c(N)ncc5ccc(F)cc45)cc3)cc2C(F)(F)F)CC1`, the growth in the assay with HCT-15 colon is -55.4% (active); in the assay on HT29 colon it was -73.2% (active); in the assay with SNB-75 CNS it was -15.1% (active); with SNB-19 CNS it was -91.8% (active); in the assay on U251 CNS, -75.8% (active); in the assay on PC-3 prostate, -37.2% (active). In addition, the growth was -91.2% (active) in the assay with SK-MEL-5 melanoma; -73.3% (active) in the assay on UACC-62 melanoma; -94.3% (active) with LOX IMVI melanoma; -97.8% (active) in the assay on SK-MEL-28 melanoma; -59.1% (active) in the assay on EKVX NSCLC; -71.3% (active) in the assay with SN12C renal. The growth is -56.8% (active) with UO-31 renal; -42.2% (active) with TK-10 renal; -92.6% (active) in the assay with ACHN renal; 42.7% with CAKI-1 renal; 77.9% with A498 renal; -40.2% (active) in the assay on CCRF-CEM leukemia. In addition, in the assay on MOLT-4 leukemia, the growth is -55.2% (active).

With `O=c1c2c(c3ccccc3n1-c1ccccc1)NC(=S)NC2c1ccc(Cl)cc1` (centres undefined), the growth was 28.6% in the assay on HCT-15 colon; 41.5% in the assay on HT29 colon; 41% in the assay on SNB-75 CNS; 39.7% in the assay with SNB-19 CNS; 32.4% in the assay on U251 CNS; -4.33% (active) with PC-3 prostate. Also, the growth is 1.08% (active) in the assay on SK-MEL-5 melanoma; 22.4% with UACC-62 melanoma; 8.65% (active) in the assay with LOX IMVI melanoma; 48.2% with SK-MEL-28 melanoma; 20% in the assay with EKVX NSCLC; 50.1% in the assay with SN12C renal. The growth in the assay with UO-31 renal was 47.6%; with TK-10 renal, 10.8%; in the assay on ACHN renal, 52.7%; in the assay on CAKI-1 renal it was 33.2%; in the assay with A498 renal, 50.6%; with CCRF-CEM leukemia, 7.43% (active). The growth in the assay on MOLT-4 leukemia is 25.4%.

Take `COc1cc(-c2nn(-c3ccc(NC(=O)c4ccc(Cl)c(C(F)(F)F)c4)cc3)cc2-c2ccncc2)ccc1Cl`: the growth was -44.1% (active) in the assay with HCT-15 colon; -75.5% (active) in the assay on HT29 colon; -7.6% (active) in the assay on SNB-75 CNS; 32.9% in the assay with SNB-19 CNS; 22.2% in the assay with U251 CNS; 2.37% (active) in the assay on PC-3 prostate. Moreover, the growth was -93.3% (active) in the assay with SK-MEL-5 melanoma; -0.867% (active) in the assay on UACC-62 melanoma; 21.6% in the assay on LOX IMVI melanoma; 35.7% in the assay with SK-MEL-28 melanoma; 24.3% in the assay on EKVX NSCLC; 52.7% in the assay on SN12C renal. Moreover, the growth in the assay with UO-31 renal is 16.3%; in the assay with TK-10 renal, 6.27% (active); in the assay on CAKI-1 renal, -16.7% (active); in the assay on A498 renal, 31.9%; in the assay with CCRF-CEM leukemia, 6.52% (active); with MOLT-4 leukemia, 3.94% (active).

The record behind these values is PubChem BioAssay (NCI).
